Rows were chosen to be rich in hits. Some 5.6% of all compounds tested hit in one or more screens of this group.
RORg inh: qHTS for inhibitors of ROR gamma transcriptional activity; actives 5.4% (n = 310,000); Potency, µM (highest dose often 53.6 µM), for the others: at the top dose activity change, negative = inhibition, hits mostly inhibitors; Drosophila S2 Gal4-RORgamma UAS-luciferase reporter, 20 h; Nuclear receptor ROR-gamma (Mus musculus), P51450; further: potency means the concentration at half of the fitted maximal effect; nearly all actives have a fitted effect of over 60% in size
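Compounds are pin-transferred onto Drosophila Schneider cells expressing a copper-inducible Gal4–ROR gamma transactivation domain fusion. After 1 hr, copper sulfate is added to 700 uM final; luciferase is read 20 hr later.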
CtBP-E1A blk: qHTS Assay for Inhibitors of the CtBP/E1A Interaction; CtBP / adenovirus E1A interaction (AlphaScreen); AlphaScreen GST-E1A/His-CtBP binding, 1536-well; hits give low values; activity change, % (test concentration not listed); actives 0.49% (n = 340,000); in the data active means activity change below about -65%; inconclusive means mostly about -30% to -63%
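Protein mix (5X: 125 nM each GST-E1A, His-CtBP) was incubated with pinned compound 2 h at 37 deg C in dark, in 50 mM Tris pH 8.0 buffer with 300 mM NaCl. Glutathione donor and nickel acceptor beads followed; AlphaScreen signal read after 1 h.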
VP16 counter: VP16 counterscreen qHTS for inhibitors of ROR gamma transcriptional activity | Drosophila S2 Gal4-VP16 UAS-luciferase, luminescence, 20 h | Potency, µM (top dose mostly 53.6 µM), for inactives: at the top dose activity, negative = inhibition, actives largely listed as inhibitors | actives 3.5% (n = 310,000);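 further: Gal4-VP16 expression switched on by copper sulfate through the metallothionein promoter; potency means the concentration at half of the fitted maximal effect; nearly all actives have a fitted effect of over 50% in size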
Six1-Eya2 inh: qHTS Assay for Inhibitors of the Six1/Eya2 Interaction; actives 0.56% (n = 360,000); Homeobox protein SIX1 (Homo sapiens) + Protein phosphatase EYA2 (Homo sapiens), …; activity change, % (test concentration not listed); AlphaScreen GST-Six1/His-Eya2 binding, biochemical; hits give low values; in the data active means activity change below about -65%; inconclusive means mostly about -30% to -63%
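AlphaScreen with GST-Six1 and His-Eya2 (5X mix: 250 nM and 500 nM), glutathione donor and nickel acceptor beads; buffer 50 mM Tris pH 8.0, 300 mM NaCl, 1 mM TCEP; 1 h at 37 C in the dark.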
PKM2 act: qHTS Assay for Activators of Human Muscle isoform 2 Pyruvate Kinase. purified PKM2, Kinase-Glo ATP luminescence, activation; response scale: 0% is enzyme alone, no compound. Potency, µM (titrated, usually from 57.5 µM), for inactives: at the top dose activation, most hits filed as activators. actives 0.34% (n = 260,000); further: potency means the concentration at half of the fitted maximal effect; nearly all actives have a fitted effect of over 55% in size
Target sequence (P14618 whole entry, looked up, canonical isoform): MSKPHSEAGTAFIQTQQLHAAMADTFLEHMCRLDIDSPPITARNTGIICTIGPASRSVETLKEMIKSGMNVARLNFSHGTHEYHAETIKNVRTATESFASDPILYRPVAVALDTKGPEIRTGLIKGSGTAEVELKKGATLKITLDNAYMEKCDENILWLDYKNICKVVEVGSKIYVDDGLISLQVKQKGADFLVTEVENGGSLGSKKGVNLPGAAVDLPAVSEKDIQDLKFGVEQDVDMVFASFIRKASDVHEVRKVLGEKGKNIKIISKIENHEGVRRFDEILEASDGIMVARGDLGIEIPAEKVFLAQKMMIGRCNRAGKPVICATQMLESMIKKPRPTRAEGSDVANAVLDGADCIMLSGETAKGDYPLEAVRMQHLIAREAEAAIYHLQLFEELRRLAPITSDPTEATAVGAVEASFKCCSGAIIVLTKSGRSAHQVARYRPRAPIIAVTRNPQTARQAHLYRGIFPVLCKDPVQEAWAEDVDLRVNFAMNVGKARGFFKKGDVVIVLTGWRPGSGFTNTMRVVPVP
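ATP formation by purified human PK-M2, quantified via coupled luciferase luminescence after 1 h at room temperature with 0.1 mM ADP and 0.5 mM PEP final.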
An asterisk follows results filed as active; ? = inconclusive; nt = no result shown; ! = not active in a repeat; [ ] = another dose, or the depositor's remark. Unless noted, the call rests on the fitted dose curve; in most records, active means well fitted curve in the direction sought with a large enough effect; inconclusive means small, poorly fitted or top-dose-only effect, or another doubt; inactive means no such curve, though single readings can be large; an effect the other way counts as inactive or inconclusive. On the % scale 0 is the no-effect control and ±100 the full control effect.

SMILES	RORg inh	CtBP-E1A blk	VP16 counter	Six1-Eya2 inh	PKM2 act
Cc1nc2c(=O)n(C)c(=O)nc-2n(C)n1	?	-3.3	3.55µM*	-19.7	-11.2%
CN1CCN(c2ccc([N+](=O)[O-])c3no[n+]([O-])c23)CC1	1.26µM*	-0.8	5.62µM*	3.3	-9.2%
C=CCBr	4.9%	nt	6.5%	nt	nt
C=C1C(=O)OC2C1CCC(C)C1(O)C=CC(=O)C21C (configuration not stated)	nt	2.2	nt	0.2	nt
CC[C@@]1(O)C(=O)OCc2c1cc1n(c2=O)Cc2cc3c(N)cccc3nc2-1	0.02µM*	0.0	0.355µM*	-1.0	16.8%
COc1ccc(C2CC(c3c(O)n(CCc4ccccc4)c(=O)[nH]c3=O)=NN2)cc1OC (configuration not stated)	-19.0%	-25.8	1.9%	-67.6*	-0.3%
C=C1C(=O)O[C@H]2[C@H]1[C@H](OC(=O)CC(=O)O[C@@H]1C[C@@H](C)[C@@H]3C=CC(=O)[C@@]3(C)[C@H]3OC(=O)C(=C)[C@H]13)C[C@@H](C)[C@H]1C=CC(=O)[C@]12C	7.08µM*	-10.3	7.08µM*	?	0.3%
c1ccc(Nc2ccc(Nc3ccccc3)cc2)cc1	21.9%	?	-21.3%	-3.8	nt
CCOc1ccc(-c2nc3ccc(-c4nc5ccc(N6CCN(C)CC6)cc5[nH]4)cc3[nH]2)cc1	2.24µM*	nt	?	nt	nt
COc1cc2c(cc1OC)C1C(=O)c3c(cc4c(c3O)C=CC(C)(C)O4)OC1CO2 (configuration not stated)	2.82µM*	nt	1µM*	nt	nt
Cc1ccc2nc(N3CCN(C)CC3)[nH]c2c1	-34.3%	2.3	-13.1%	9.3	-4.6%
Clc1nc(Cl)nc(Cl)n1	-0.1%	nt	-4.5%	nt	nt
Clc1cc(Cl)c(Cl)c(Cl)c1	13.8%	nt	-15.7%	nt	nt
Cc1ccc2c(c1)C1(CCN(CCc3nc(-c4ccccc4)oc3C)CC1)OC(=O)N2	28.2%	nt	-25.6%	nt	nt
CN1CCC(O)(c2cccs2)C(C(=O)c2cccs2)C1 (configuration not stated)	3.98µM*	-4.2	3.16µM*	3.4	4.9%
CN(C)C(=O)Oc1c(Cl)cc(Cl)c2cccnc12	14.9%	-5.2	10.4%	9.8	-25.2%
N#CC(C#N)=C(C#N)c1ccc(Nc2ccccc2)cc1	?	-8.3	14.1µM*	-4.8	-12.0%
Cc1sc2c(c1C)C(c1cccs1)=NCC(=O)N2CC(=O)NCc1cccs1	27.9%	53.1	-23.0%	7.0	-1.0%
O=c1c2ccccc2[se]n1-c1ccccc1	10µM*	?	11.2µM*	-7.9	-84.5%
O[N+]1=CC=CCC1=S.On1ccccc1=S.[Zn]	0.316µM*	nt	0.501µM*	nt	nt
Nn1cnnc1	-5.9%	nt	4.7%	nt	nt
CCC(C)C(=O)OC1C[C@@]2(C)C(c3ccoc3)OC(=O)CC23OC2(C)OC34C(OC(=O)C(C)C)[C@]3(O)C(OC(=O)C5(C)OC5C)[C@]5(C)CC3(O)[C@](C)(C5CC(=O)OC)C14O2 (some centres not stated)	29.1%	nt	-19.9%	nt	nt
ClCC(Cl)Cl	-5.3%	nt	-7.7%	nt	nt
O=NN(CCO)CCO	0.8%	nt	-3.0%	nt	nt
O=[N+]([O-])c1ccc(N(CCO)CCO)c2c1no[n+]2[O-]	nt	?	nt	-6.1	nt
SMILES	RORg inh	CtBP-E1A blk	VP16 counter	Six1-Eya2 inh	PKM2 act
CCCCC(=O)Cl	15.0%	nt	4.6%	nt	nt
Cc1ccc(/C=C/C(=O)C2C(=O)c3ccccc3C2=O)cc1	6.31µM*	-2.6	?	4.1	-2.5%
C=C1C(=O)O[C@H]2C[C@@H](C)[C@@H]3C=CC(=O)[C@@]3(C)C[C@H]12	6.31µM*	2.9	10µM*	2.7	-0.4%
C=C(C)[C@H]1CC[C@]2(C(=O)O)CC[C@]3(C)[C@@H](CC[C@H]4[C@@]5(C)CC[C@@H](O)C(C)(C)[C@@H]5CC[C@@]43C)[C@H]12	-8.4%[16.9 µM]	nt	6.1%[17 µM]	nt	nt
CN1C(=O)C(=Cc2coc3ccccc3c2=O)C(=O)N(C)C1=O	12.3%	nt	-13.5%	1.2	-2.1%
CN1CCC(O)(c2ccc(F)cc2)C(C(=O)c2ccc(F)cc2)C1 (configuration not stated)	-23.0%	nt	2.9%	nt	nt
CC[N+](=O)[O-]	-3.0%	nt	5.4%	nt	nt
CC/C=C\C[C@@H](/C=C/C=C\C/C=C\C/C=C\CCCC(=O)O)OO	?	nt	-2.0%	nt	nt
Nc1nc(O)c(-c2ccccc2)o1	13.9%	nt	1.0%	nt	nt
COc1cc(C2c3cc4c(c(O)c3CC3COC(=O)C32)OCO4)cc(OC)c1OC (configuration not stated)	-29.8%	-10.2	-6.7%	0.1	nt
CC(C)(c1ccc(OCC2CO2)cc1)c1ccc(OCC2CO2)cc1 (configuration not stated)	0.6%	nt	-16.6%	nt	nt
O=C1c2ccccc2C(=O)C1C(=O)C(c1ccccc1)c1ccccc1	19.2%	nt	7.8%	nt	nt
C=C1C(=O)O[C@@H]2C[C@@H](C)[C@@H]3C=CC(=O)[C@@]3(C)[C@@H](OC(=O)CC(=O)O[C@H]3[C@@H]4C(=C)C(=O)O[C@@H]4C[C@@H](C)[C@@H]4C=CC(=O)[C@]43C)[C@H]12	1.12µM*	-29.4	0.631µM*	?	15.4%
O=C(Nc1cccc(F)c1)N1CCCC2(CCN(C(=O)Oc3ccccc3)CC2)C1	20.6%	nt	5.9%	nt	nt
C=C1C(=O)OC2CC(C)C3C=CC(=O)C3(C)C(O)C12 (configuration not stated)	nt	0.0	nt	19.6	nt
O=[N+]([O-])/C=C/c1c(OCc2ccccc2)ccc2ccccc12	5.62µM*	nt	4.47µM*	nt	20.4%
CC(=O)O[C@H]1C(=O)[C@@]2(C)C([C@H](OC(=O)c3ccccc3)[C@]3(O)C[C@H](OC(=O)[C@H](O)[C@@H](NC(=O)Cc4ccccc4)c4ccccc4)C(C)=C1C3(C)C)[C@]1(OC(C)=O)CO[C@@H]1C[C@@H]2O (some centres not stated)	?	-7.2	12.6µM*	-5.9	-5.5%
Cc1sc2c(c1C)C(c1ccc(C(C)(C)C)cc1)=NCC(=O)N2CC(=O)Nc1nccs1	11.2µM*	-5.2	?	-8.7	4.2%
Cc1ccc2c(Cl)cc(Cl)c(O)c2n1	0.562µM*!	-65.5*	0.891µM*!	?	nt
[CH3][Hg][Cl]	0.891µM*	nt	0.708µM*	nt	nt
Nc1cccc2ccccc12	-22.7%	nt	1.7%	nt	nt
CC/C(=N\NC(=S)Nc1ccccc1)c1c(O)[nH]c(=O)[nH]c1=O	5.62µM*	8.6	?	9.0	-1.1%
O=C1NC(=O)C(=Cc2coc3ccc(O)cc3c2=O)C(=O)N1	-1.1%	-2.9	-5.6%	0.0	31.6µM*

Screening data as filed in PubChem.
